Measurements reported in PubChem BioAssay (NCI).
About 83,000 compounds went through this panel and 20% of them were active in at least one assay; those are over-represented in the sample as a whole.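 Method: cells in 96-well plates; compound added at one concentration; 48 h incubation; percent growth measured; values under 10 scored active.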 Values without a mark were called inactive. The source made the active and inactive calls.

Legend:
Assay in all cases: NCI-60 one-dose screen, 48 h (100 = growth as untreated, 0 = no growth, -100 = all killed)
Conditions in all cases: 10 µM unless noted
BT-549 breast = system: BT-549 breast
SW-620 colon = system: SW-620 colon
MCF7 breast = system: MCF7 breast
HCT-116 colon = system: HCT-116 colon
HCC-2998 colon = system: HCC-2998 colon
KM12 colon = system: KM12 colon

Row | SMILES | growth (BT-549 breast) | growth (SW-620 colon) | growth (MCF7 breast) | growth (HCT-116 colon) | growth (HCC-2998 colon) | growth (KM12 colon)
1 | COc1cc(/C=C/C(=O)c2ccccc2)ccc1Oc1nc(NCCO)nc(N2CCOCC2)n1 | 92.4% | 60.9% | 46.9% | 69.5% | 113% | 102%
2 | CN1C(=S)N(C)C2C1NN=C1SC(c3ccccc3)=CC(=O)N12 (stereo not drawn) | 98.1% | 105% | 96.1% | 98.8% | 106% | 98.3%
3 | COc1cc2cc(Oc3ccc(NC(=O)c4cccc(C(F)(F)F)c4)cc3)c(C)nc2cc1OCCN1CCCCC1 | 98.7% | -71.7% (active) | 12.7% | – | -17.7% (active) | –
4 | O=C(NNc1nc2cc(F)ccc2n2c(CN3CC4(COC4)C3)ccc12)c1cnccn1 | 36.4% | 27.1% | 13.6% | – | 57.3% | 23%
5 | O=C1c2c(c3c4cc(Br)ccc4[nH]c3c3ccc4ccccc4c23)C(=O)N1CCO | 105% | 75.9% | 34.3% | – | 103% | –
6 | C#C[C@]1(O)CC[C@H]2[C@@H]3CC=C4c5sc(-c6ccc(F)cn6)nc5CC[C@]4(C)[C@H]3CC[C@@]21C | 7.85% (active) | 16.1% | 12.1% | 18.1% | 65.1% | 13.9%
7 | Cc1sc2c(c1C)c(=O)nc1c(-c3nc(-c4ccc(F)cc4)no3)n[nH]n12 | 102% | 111% | 89.7% | 103% | 104% | 106%
8 | COc1ccc(-c2nc3ccc(-c4nnc(SCC(=O)Nc5ccc(C(=O)/C=C/c6ccc(Cl)cc6)cc5)o4)cc3[nH]2)cc1OC | 106% | 105% | 75.9% | – | 124% | 104%
9 | CS(=O)(=O)c1ccc(-c2nc3ccccn3c2C=Nc2ccc(Cl)cc2)cc1 | 74.3% | 63% | 87.7% | 52.1% | 95.8% | –
10 | O=C(CCN1C(=O)/C(=C/c2ccccc2F)SC1=S)N1CCOCC1 | 108% | 58.8% | – | 81.9% | 115% | 80.8%
11 | Nc1cc(-c2c[nH]c3ccccc23)nc2cc(-c3c[nH]c4ccccc34)nn12 | 84.4% | – | 26.7% | 30.7% | 21% | 10.3%
12 | Cn1ccnc1C(=O)/C=C/c1ccc(NC(=O)Nc2ccccc2)cc1 | -3.85% (active) | 2.15% (active) | 6.81% (active) | – | -22% (active) | 1.03% (active)
13 | Cc1ccc(/C=C/c2nn3c(-c4ccco4)nnc3s2)cc1C | 107% | 98.5% | 82.1% | 109% | 108% | 110%
14 | CC(O)C(NC(=O)C1CCCN1C(=O)CNC(=O)C1CC(=O)NCC(=O)NC(Cc2c[nH]c3ccccc23)C(=O)NC(Cc2ccc(O)cc2)C(=O)NCC(=O)NC(CO)C(=O)NC(CCC(N)=O)C(=O)NC(Cc2c[nH]c3ccccc23)C(=O)N1)C(=O)NCC(=O)NC(CCC(N)=O)C(=O)NC(CCCNC(=N)N)C(=O)NC(CC(=O)O)C(=O)O (stereo not drawn) | 115% | 102% | 96.4% | – | 120% | 105%
15 | CS(=O)(=O)c1ccc(-c2nc3ccccn3c2/C=N/Nc2nc(-c3ccc(Cl)cc3)cs2)cc1 | 103% | 113% | 91.6% | – | 125% | 112%
16 | CS(=O)(=O)c1ccc(-c2nc3ccccn3c2/C=N/Nc2nc(-c3ccc(Br)cc3)cs2)cc1 | 114% | 98.2% | – | 101% | 120% | 101%

Row | SMILES | growth (BT-549 breast) | growth (SW-620 colon) | growth (MCF7 breast) | growth (HCT-116 colon) | growth (HCC-2998 colon) | growth (KM12 colon)
17 | CC(=O)Nc1cc(F)cc(-c2ccc3[nH]cc(-c4ccccc4)c3n2)c1 | 73.1% | -56.2% (active) | 1.97% (active) | 11.9% | -19% (active) | -41% (active)
18 | COc1cc(/C=C/C(=O)c2cc(OC)c(OC)c(OC)c2)ccc1OCc1ccccc1 | 32% | 13.2% | 8.1% (active) | 6.71% (active) | 44.6% | 11.3%
19 | Cc1c(Nc2nnc(SCC(=O)Nc3sc4c(c3C#N)CCCC4)s2)c(=O)n(-c2ccccc2)n1C | 113% | 103% | 93.5% | 102% | 115% | 98%
20 | N=C1CC(=O)NN1C(=O)CSc1nc2sc3c(c2c(=O)n1-c1ccc(Cl)cc1)CCCC3 | 102% | 98% | – | 99% | 116% | 104%
21 | Nc1nc(N)c2c(n1)NC(c1ccc(C(F)(F)F)cc1)CC(c1ccc(Nc3nc(NCCO)nc(Nc4ccc(Cl)cc4)n3)cc1)=N2 (stereo not drawn) | -28.7% (active) | – | -52.5% (active) | -85.3% (active) | -86.6% (active) | -65.3% (active)
22 | COc1ccc(-c2nc3ccc(-c4nnc(SCC(=O)Nc5ccc(C(C)=O)cc5)o4)cc3[nH]2)cc1 | 112% | 103% | 77.1% | 109% | 111% | 105%
23 | O=C(CSc1nc2sc3c(c2c(=O)n1-c1ccc(Cl)cc1)CCCC3)N/N=C/c1ccc(F)cc1 | 116% | 61.9% | 74.7% | 99.7% | 112% | 90.1%
24 | CCOC(=O)c1c(Nc2ccccc2)nn2c(N)c(C#N)c(-c3ccccc3)nc12 | 95% | 81.6% | 60.1% | 78.3% | 97% | 77.7%
25 | COc1ccc(-n2c(SCC(=O)Nc3ccc(-c4nc5ccccc5[nH]4)cc3)nc3ccccc3c2=O)cc1 | -65% (active) | 8.47% (active) | -49.2% (active) | -39.6% (active) | 34.8% | 18.7%
26 | O=C(c1ccc(O)cc1)C1[C@H](c2ccc(Cl)cc2)[C@@H](c2ccccc2)NC12C(=O)Nc1ccc(Cl)cc12 (stereo partly drawn) | 77.3% | 40.5% | 9.87% (active) | 14.5% | 18% | 24.4%
27 | COc1ccc(/C=C2\SC(=Nc3cc(C)[nH]n3)NC2=O)cc1 | 90.5% | 97.1% | 85.5% | 97.2% | 99.8% | 89.8%
28 | Cc1ccc(CNS(=O)(=O)/N=C2\NC(=O)NC2=C(Cl)Cl)cc1 | -8.68% (active) | 32.4% | 17.2% | 9.17% (active) | – | 24%
29 | CCCCN1C(=O)/C(=c2\sc3n(c2=O)C2C(NN=3)N(CC)C(=O)N2CC)c2cc(Cl)ccc21 (stereo not drawn) | 85% | – | 27.5% | 56.7% | 101% | 55.8%
30 | COc1ccc(/C=C2\SC(=Nc3cc(C)on3)NC2=O)cc1 | 88.1% | 99% | – | 96.1% | 108% | 108%
31 | COc1cc2nc(-c3ccc(C)cc3)cc(OCCCNCC3CCCO3)c2cc1OC (stereo not drawn) | 98.5% | 77.5% | 59.7% | 40.7% | 83.4% | 60%
